Reference: publication PMC5540273 (PLoS ONE, 2017)

What follows are compounds tested on SRC. Conditions: concentration: 1 μM, replicates: in singlicate; n = 1.
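Note: KINOMEscan kinase panel screen.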

| SMILES | %Inh |
| --- | --- |
| CC(C)c1nc(-c2cccc(NS(=O)(=O)c3c(F)cccc3F)c2F)c(-c2ccnc(Nc3ccc(N4CCOCC4)nc3)n2)s1 [GSK2008607] | 100% |
| C[C@@H]1CC[C@@H](C(=O)Nc2ccccc2)CN1c1cc(-c2ccc3c(N)n[nH]c3c2)nc(N)n1 [GSK2286062] | 0% |
| COc1ccc(CNC(=O)NC2CCN(c3ccnc(Nc4ccc(F)cc4)n3)CC2)cc1 [GSK1379788] | 0% |

These compounds were tested on SRMS. Conditions: concentration: 1 μM, replicates: in singlicate; n = 1.

| SMILES | %Inh |
| --- | --- |
| c1ccc(Oc2ccc(Nc3ccnc4cc(-c5ccc(CNCCN6CCOCC6)o5)ccc34)cc2)nc1 [GW567145] | 87% |
| Cn1cc(-c2[nH]c3cc(NC(=O)[C@H](N)C4CCCCC4)cc4c3c2C=NNC4=O)cn1 | 75% |
| O=C(Nc1cccc(-c2nn3ccccc3c2-c2ccnc(Nc3cccc(F)c3)n2)c1)c1c(F)ccc(F)c1Cl [GSK357952] | 28% |
| Cc1ccc(C)c(NC(=O)NC2CCN(c3ccnc(Nc4ccc(F)cc4)n3)C2)c1 (stereo not drawn) [GSK1379720] | 0% |
| O=C(Nc1n[nH]c2cc(-c3ccoc3)ccc12)C1CC1 [SB-738481] | 19% |
| COc1cccc(C(=O)Nc2cccc(Oc3ccc4nc(NC(=O)C5CC5)cn4n3)c2)c1 | 20% |
| Cc1ccc(S(=O)(=O)Nc2ccc(Nc3nccc(Nc4cccc5[nH]ncc45)n3)cc2)cc1 [GSK581271] | 0% |
| CN(C)Cc1ccc(-c2ccc3c(Nc4ccc(Oc5ccccn5)cc4)ccnc3c2)o1 [GW567148] | 94.5% |
| Nc1ncc(-c2ccc3nccc(-c4ccncc4)c3c2)cc1S(=O)(=O)N1CCOCC1 [GSK1627798] | 0% |
